# According to PubChem BioAssay AID624330 (Southern Research Specialized Biocontainment Screening …, 2012):
# Values joined by “and” are separate entries in the source; they are usually repeats but may differ in a detail not shown here. Equal values may be shown once. The whole screen tested about 340,000 compounds, of which about 2,100 (0.62%) were called active. These entries were drawn from the full list. Entries with a potency or affinity are not part of this list. Unmarked numbers belong to inactive results.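 Rule for the calls: active = first-screen hits whose inhibition reached a set limit at any dose in the follow-up dose series; inconclusive = inhibition above the set first-screen limit but never retested; inactive = the rest.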
# Target: Rac GTPase-activating protein 1 (Homo sapiens) (UniProt Q9H0H5)
# Assay: MgcRacGAP GTPase-activating activity inhibitors, confirmation, biochemical, ADP Hunter fluorescence, primary and confirmatory (AID 624330);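 note: fluorescence reports GDP produced by GAP-driven GTP hydrolysis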
# Settings: MgcRacGAP-stimulated Rac1 GTP hydrolysis, at 30 µM, stronger effect = higher value, GST-tagged Rac1 F28L mutant substrate
# Chain of Rac GTPase-activating protein 1 (Homo sapiens) (Q9H0H5 whole entry, looked up): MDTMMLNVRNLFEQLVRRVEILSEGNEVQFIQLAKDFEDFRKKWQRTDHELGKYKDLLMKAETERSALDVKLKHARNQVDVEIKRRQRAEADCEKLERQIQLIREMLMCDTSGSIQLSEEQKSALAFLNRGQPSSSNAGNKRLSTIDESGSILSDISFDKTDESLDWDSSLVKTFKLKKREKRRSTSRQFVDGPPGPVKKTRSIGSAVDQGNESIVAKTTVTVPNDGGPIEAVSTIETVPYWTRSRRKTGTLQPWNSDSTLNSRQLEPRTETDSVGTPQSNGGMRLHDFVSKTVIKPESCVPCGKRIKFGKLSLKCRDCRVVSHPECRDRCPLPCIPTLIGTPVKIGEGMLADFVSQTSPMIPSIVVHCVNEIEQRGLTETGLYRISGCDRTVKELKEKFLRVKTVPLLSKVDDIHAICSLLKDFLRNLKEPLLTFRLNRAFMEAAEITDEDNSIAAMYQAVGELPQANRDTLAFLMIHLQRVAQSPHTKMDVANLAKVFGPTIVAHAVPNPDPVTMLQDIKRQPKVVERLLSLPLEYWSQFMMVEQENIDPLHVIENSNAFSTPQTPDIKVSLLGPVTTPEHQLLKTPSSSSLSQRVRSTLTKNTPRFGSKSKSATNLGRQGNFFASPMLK
row,Compound,inhibition
1,CCCCc1ncc(CN2CCC(n3nccc3NC(=O)C(OC)c3ccccc3)CC2)[nH]1 (stereo not given),8.08%
2,O=C(CN1CCN(Cc2ccccc2)C1=O)NCc1ccc(Cl)cc1,3.73%
3,NC(=O)COc1ccc(C(=O)NCC2(N3CCOCC3)CCCCC2)cc1,4.65%
4,Cc1ccc([C@H]2C[C@@H](O)[C@H](n3cc(COC(=O)c4ccccc4)nn3)CN2Cc2cccs2)cc1,-0.67%
5,COc1ccccc1NC(=O)c1ccc(NC(=O)COC(=O)c2cncc(Br)c2)cc1,5.46%
6,CC(C)CC1C(C#N)=C(N)OC2=C1C(=O)CC(c1ccccc1)C2 (stereo not given),-2.75%
7,COc1ccc(CCn2c(-c3cc([N+](=O)[O-])cc([N+](=O)[O-])c3)nc3nc4ccccc4nc32)cc1,4.41%
8,CN(Cc1cnccn1)C(=O)C1CCC(=O)N(CCc2ccc(Cl)cc2)C1 (stereo not given),8.49%
9,COC(=O)c1ccc(OCC(O)CN2CCOCC2)cc1 (stereo not given),-9.81%
10,COc1ccc(CCNC(=O)N2CCOCC2)cc1,14.2%
11,CN1CCN(NC(=O)NC2CCCCC2)CC1,2.74%
12,COc1cc(NC(=O)c2cccs2)ccc1NC(=O)Cc1ccccc1,4.97%
13,N#Cc1cccc(NC(=O)CNc2cccc(S(=O)(=O)N3CCCC3)c2)c1,-1.55%
14,O=C(Nc1cccc(S(=O)(=O)N2CCOCC2)c1)c1c2c(nc3ccccc13)CCC2,11.9%
15,COC(c1ccccc1)c1nnc(CCC(=O)NCc2ccc3ncccc3c2)o1 (stereo not given),9.84%
16,CCCN1CNC(=S)N(c2ccc(C)cc2C)C1,16.6%
17,CC(C)N(Cc1cc2ccccc2[nH]c1=O)C(=O)C(C)(C)C,-1.34%
18,CCc1c(C)nc(N)nc1Cl,-2.74%
19,CCOC(=O)C(Sc1cc(C)nc(N)n1)C(C)=O (stereo not given),0.9%
20,COc1cc2c(cc1OC)C(c1ccccc1)=NCC2,3.03%

row,Compound,inhibition
1,COc1cc2c(cc1OC)C(C)=NCC2,5.87%
2,Cc1cc(OCC(=O)OCC(=O)Nc2cc(S(=O)(=O)N3CCOCC3)ccc2Cl)ccc1Cl,2.85%
3,CCOC(=O)CN1C(=N)N(c2nc(NC(C)C)nc(NC(C)C)n2)CC1=O,7%
4,CCOC(=O)Cc1csc(NC(=O)CSc2nnnn2-c2ccc(CC)cc2)n1,8.91%
5,Cc1ccc(NC(=O)CCNC(=O)c2ccccc2Cl)cc1S(=O)(=O)N(C)C,2.79%
6,Cc1ccc(NC(=O)CCNC(=O)Nc2ccccc2)cc1S(=O)(=O)N(C)C,2.28%
7,CCN1/C(=N\N)c2cccc3cccc1c23,13.1%
8,CN1C(=O)N(C)c2cccc3cccc1c23,6.07%
9,Cc1oc(-c2cccc(F)c2)nc1CN1CCCN(C(=O)c2ccco2)CC1,9.79%
10,CCCCn1c(N)c(N(Cc2ccccc2OC)C(=O)C(C)Oc2ccc(Cl)cc2)c(=O)[nH]c1=O (stereo not given),3.24%
11,Cc1ccc(S(=O)(=O)N(C)Cc2ccc(C(=O)NN=C(CC(C)C)CC(C)C)cc2)cc1,7.07%
12,CCn1cnc2c(Nc3cccc(Cl)c3)nc(C#N)nc21,12.9%
13,O=C(Cn1c(C(=O)NCCCN2CCOCC2)cc2sccc21)c1ccccc1,29.1%
14,O=C(NCc1ccco1)c1ccccc1,4.89%
15,O=C(NCc1ccco1)c1cc2sccc2n1Cc1ccccc1,12.8%
16,O=C(NCC1CCCO1)c1ccccc1 (stereo not given),-0.11%
17,CN1CCc2c(n(CC(O)CNCc3ccccc3)c3ccccc23)C1=O (stereo not given),8.39%
18,COc1cc(C(F)(F)F)c(C(=O)N(C)Cc2ccc(Cl)c(Cl)c2)cn1,5.07%
19,O=C(CN1C(=O)c2ccccc2S1(=O)=O)Nc1ccc(S(=O)(=O)N2CCCC2)cc1,-4.76%
20,CN1CCN(S(=O)(=O)c2ccc(Cl)cc2)CC1,4.29% and 1.92%

row,Compound,inhibition
1,O=S(=O)(c1ccc(Cl)cc1)N1CCCCCC1,4.19%
2,Cc1ccc(S(=O)(=O)NCCc2ccccc2)cc1,8.77%
3,Cc1ccc(S(=O)(=O)N2CCC(C(=O)N3CCCC(C(F)(F)F)C3)CC2)cc1C (stereo not given),5.5%
4,CCOC(=O)C1=C(C)N(C)C(=O)NC1c1cc2c(cc1[N+](=O)[O-])OCO2 (stereo not given),11.2%
5,CCOC(=O)C1=C(C)NC(=O)CC1c1cc2c(cc1Br)OCO2 (stereo not given),14.8%
6,COc1ccc(CC(Cc2ccc(OC)c(OC)c2)NC=O)cc1OC,8.2%
7,O=C(Nc1ccccc1C(=O)Nc1ccccc1)c1ccco1,3.51%
8,CCOc1ccc(N2C(=O)C3C(c4ccccc4F)NN(C(=O)c4ccc(C)cc4)C3C2=O)cc1 (stereo not given),-3.94%
9,CC(=O)C1C(c2ccc([N+](=O)[O-])cc2)c2c(noc2C)CC1(C)O (stereo not given),-3.68%
10,CC(C)(C)OC(=O)n1cc(/C=N/NC(=O)c2ccco2)c2ccccc21,6.56%
11,O=C(O)CCCN1C(=O)/C(=C/c2ccc(-c3nc4ccccc4s3)o2)SC1=S,11.9%
12,O=C(O)CCCN1C(=O)/C(=C\c2ccc(-c3nc4ccccc4s3)o2)SC1=S,10.4%
13,COc1ccc(NC(=O)CNC(c2ccccc2)c2ccccc2)cc1Cl,5.6%
14,Cc1cccc(NC(=O)Cn2c(=O)oc3cc(S(=O)(=O)N4CCCC4)ccc32)n1,9.63%
15,CN(C)S(=O)(=O)Oc1ccc(Cl)cc1C(=O)Nc1ccc(F)cc1F,0.65%
16,Cc1ccc(F)cc1N=Cc1c(O)c2ccccc2oc1=O,7.61%
17,Cc1ccc(N=Cc2c(O)c3ccccc3oc2=O)c(C)c1,5.4%
18,COc1ccccc1NC(=O)C(=O)N1N=C(C(C)C)CC1(O)C(F)(F)F (stereo not given),-2.51%
19,O=C(NCc1cccc(C(F)(F)F)c1)C1CC(c2ccc(C(F)(F)F)cc2)=NO1 (stereo not given),7.21%
20,Cc1ccc(Nc2cc(C)nc3ncnn23)c(C)c1,7.05%
